From the supplement of paper PMC10338343
± gives the standard deviation. The full ranking holds about 8,200 sequences; the median of “pre-steady-state target cleavage rate” is about 0.024, and the highest 2% start at about 1.3. Many of the other results were omitted from the sample, so the highest values are more common in it than they were.

System: MIWI (PIWIL1) piRISC loaded with L1MC piRNA (30 nt)
Assay: pre-steady-state target cleavage rate (min^-1); MIWI and MILI are mouse PIWI proteins and EfPiwi is from a freshwater sponge; tags in brackets are library labels; higher = faster piRNA-guided slicing of the target
Conditions: guide: L1MC piRNA 5'p-UAACUAAAUACUAUGCAAGCUGUAGGUCCU
In short: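 Cleave-'n-Seq: a transcribed, DNA-blocked target RNA library (0.1 nM) was mixed with 1 nM active affinity-purified piRISC carrying one synthetic guide, with or without 500 nM GTSF1 partner protein, in HEPES–potassium acetate buffer at 33 °C for 0–8 or 0–960 min. Uncleaved targets were sequenced and normalised to depth and to weakly complementary targets. Three trials were pooled, and k3 was capped at 0.0001 min^-1. The pre-steady-state cleavage rate came from a burst-and-steady-state fit.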

[1] = auxiliary factor: 500 nM mouse GTSF1
[2] = auxiliary factor: none (no GTSF1)

Sequence | pre-steady-state target cleavage rate [1] | pre-steady-state target cleavage rate [2]
UGGACCACAGCUUGCAUAGUAUUUAGUUA | 1.47 ± 0.083 | 0.0744 ± 0.015
UCCACCUCACAGCUUGCAUAGUAUUUAGUUA | 1.06 ± 0.051 | 0.0701 ± 0.012
AGGACCUACAGCUUGCAUAGUAUAUUAGUUA | 1.18 ± 0.097 | 0.0609 ± 0.015
UCCUCCUACAGCUUGCAUUGAAUUUAGUUA | 0.183 ± 0.018 | 0.00617 ± 0.0025
UCCUCCAACAGCUUGCAUAGUAUUUAGUUA | 1.37 ± 0.041 | 0.0735 ± 0.013
UCCUGGAUGAGCUUGGAUAGUAUUUACUUA | – | 0.00357 ± 0.0031
UCCUGGAUCAGCUUGCAUACUAUUUUCAAA | 0.00597 ± 0.0043 | –
AGGACCUAACAGCUUGCAUAGUAUUUAGUUA | 1.1 ± 0.059 | 0.0788 ± 0.016
UCCUCCUGCAGCUUGCAUAGUAUUUAGUUA | 1.1 ± 0.053 | 0.0513 ± 0.0088
UGGACCUUCAGCUUGCAUAGUAUUUAGUAA | 1.07 ± 0.064 | 0.0524 ± 0.011
AGGACCUAGAGCUUGCAUAGUAAUUAGUUA | 0.747 ± 0.047 | 0.0277 ± 0.0076
UGGACCUACAGCAAGCAUAGUAUUUAGUAA | 0.898 ± 0.11 | 0.0053 ± 0.0019
UGGACCUACAGCUUGCGUAGUAUUUAGUUA | 1.79 ± 0.11 | 0.0538 ± 0.01
AGGACCUACAGCAUGCAUAGUAUUUAGUUA | 1.33 ± 0.06 | 0.073 ± 0.015
UCGACCUACAGCUUGCUUAGUAUUUUCAAA | 0.329 ± 0.048 | –
UGGACCAACAGCAUGCAUAGUAUUUAGUUA | 1.24 ± 0.046 | 0.0449 ± 0.01
UCGACCAACAGGUUGCAUAGUAUUUAGUUA | 1.16 ± 0.049 | 0.0326 ± 0.006
AGGAUCCUACAGCUUGCAUAGUAUUUAGUUA | 1.4 ± 0.068 | 0.118 ± 0.023
UCGACCUACAGCUUGCAAUCUAUUUAGAAA | 0.129 ± 0.033 | –
ACGUCCUACAGCUUGCAUAGUAUUUAGUUA | 1.52 ± 0.055 | 0.0835 ± 0.013
UGGACCUACAGCUUGCAGUAGUAUUUAGUUA | 0.00477 ± 0.0038 | –

Sequence | pre-steady-state target cleavage rate [1] | pre-steady-state target cleavage rate [2]
UCCACCUACAGCUUGCAUAGUAUUCUAGUUA | 0.633 ± 0.067 | 0.0214 ± 0.0052
UCCUGCUACAGCUUGCAUAGUAUUUUCAUA | 0.295 ± 0.055 | –
UGGAGCCUACAGCUUGCAUAGUAUUUAGUUA | 1.41 ± 0.1 | 0.0757 ± 0.013
AGGUCCUACAGCUUGCUUAGUAUUUAGUUA | 1.54 ± 0.069 | 0.0542 ± 0.011
UCCUCCUACAGCUUGCUAGUAUUUAGUUA | 0.0615 ± 0.017 | –
UGGACCUACAGGUUGCAUAGUAUAUAGUUA | 0.549 ± 0.056 | 0.0198 ± 0.0053
UCGACCUACAGCUUGCUAUAGUAUUUAGUUA | 0.0661 ± 0.018 | –
UCCACCUACAGCAUGCAUAGUAUUUAGUUA | 0.977 ± 0.054 | 0.0309 ± 0.0079
UCCUGGAUCAGCAUGCAUAGUAUUUAGAUA | 0.375 ± 0.034 | 0.00494 ± 0.0022
AGGACCUACGCUUGCAUAGUAUUUAGUUA | 1.27 ± 0.066 | 0.0719 ± 0.013
UCCUCCUACAGCUUGCAUAGUAUUGUAGUUA | 0.282 ± 0.054 | 0.00959 ± 0.0038
UCCAACCUACAGCUUGCAUAGUAUUUAGUUA | 1.05 ± 0.037 | 0.055 ± 0.0073
UGGACCUACAGCUUGGAUAGUAUUUAGAUA | 0.427 ± 0.05 | 0.0235 ± 0.0046
UCCACCUAGAGCUUGCAUAGUAUUUAGAUA | 0.178 ± 0.032 | 0.00955 ± 0.0025
AGGACCUACUGCUUGCAUUGUAUUUAGUUA | 0.892 ± 0.03 | 0.0384 ± 0.008
AGCACCUACAGCUUGCUUAGUAUUUAGUUA | 0.978 ± 0.079 | 0.0389 ± 0.0089
UCCUCCUACAGCGUGCAUAGUAUUUAGUUA | 1.4 ± 0.042 | 0.0379 ± 0.0072
UCCUGGUACUGCUUGCAAAGUAUUUAGUUA | 0.46 ± 0.036 | 0.0221 ± 0.0052
UCGACCUACAGCUCUGCAUAGUAUUUAGUUA | 1.32 ± 0.067 | 0.0476 ± 0.0099
UGGACGUACUGCUUGCAUAGUAUUUAGUUA | 1.01 ± 0.051 | 0.056 ± 0.0091
UCCACCUACAGCUUGCAUAGAAUUUAGAUA | 0.247 ± 0.037 | 0.00935 ± 0.0029

Sequence | pre-steady-state target cleavage rate [1] | pre-steady-state target cleavage rate [2]
UGGACCUACAGCGUUGCAUAGUAUUUAGUUA | 1.33 ± 0.11 | 0.0647 ± 0.013
UCCUCCUACAGCUUGCAUUGUAUUUACUUA | 0.388 ± 0.031 | 0.0162 ± 0.0032
UGCACCUACACCUUGCAUAGUAUUUAGUUA | 0.967 ± 0.059 | 0.0415 ± 0.0067
UCCUGGAUCAGCUUGCAUUGUUUUUAGUUA | 0.0337 ± 0.0067 | 0.00759 ± 0.0022
UCCUGGAACAGGUUGCAUAGUUUUUAGUUA | 0.167 ± 0.016 | 0.0162 ± 0.0044
UGGACCUACAGCUUGCAUAGUAUAAACAAA | 0.14 ± 0.028 | –
UCCUGGAUCAGCUUGCAUAGUAUUUUGAUA | 0.17 ± 0.032 | 0.0123 ± 0.004
UCCUGGAUGAGCUUGCUUAGUAUUUACUUA | 0.254 ± 0.042 | 0.0202 ± 0.005
UCCACCUACAGCUUGGAAAGUAUUUAGUUA | 1.01 ± 0.03 | 0.00576 ± 0.0018
UCCUGGAUGUGCUUGCAUAGUAUUCUAGUUA | 0.211 ± 0.037 | 0.0155 ± 0.0049
UCCUGGAUGUCCUUACAUAGUAUUUAGUUA | 0.0237 ± 0.0056 | 0.0041 ± 0.0017
UCGACCGACAGCUUGCAUAGUAUUUAGUUA | 1.41 ± 0.05 | 0.0741 ± 0.012
AGGACCUGACAGCUUGCAUAGUAUUUAGUUA | 1.17 ± 0.07 | 0.067 ± 0.011
UGGACCUACAGCAUGCAUAGUAUUUAGAAA | 0.5 ± 0.061 | 0.00651 ± 0.0026
UCCUGGAUCUAGCUUGCAUAGUAUUUAGUUA | 0.86 ± 0.04 | 0.0445 ± 0.011
UCCUGGUACAGCUUGGAUAGUAUUUAGUAA | 0.421 ± 0.095 | 0.0149 ± 0.0041
AGGACCUACACGCUUGCAUAGUAUUUAGUUA | 1.1 ± 0.065 | 0.0703 ± 0.01
UCCUCCUACAGCUUGGAUAGUAUUUAGAUA | 0.372 ± 0.039 | 0.00865 ± 0.0019
UCCACCUACAGCUUGCAAAGUAUAUAGUUA | 0.468 ± 0.045 | 0.0135 ± 0.0031
